Bioassay records (PubChem)
Sampled rows, rich in hits. Any-hit rate of the full collection: about 6.7%.
Pf Dd2 growth: P. falciparum Dd2 growth inhibition. SYBR Green, 72 h; hits give low values. activity change, % at 10 µM. actives 2.3% (n = 94,000). AID 1159554; in the data active means activity change below about -80%; inconclusive means no clear call, values can overlap the other calls
C diff HTS: blocks growth of Clostridium difficile | Clostridium difficile clinical isolate growth, OD600, 24 h; hits give low values | growth activity, negative = inhibition, % at 16 µg/mL (by protocol) | actives 0.25% (n = 86,000);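 active means mean growth activity at or below -80% and every replicate also at or below -80%; inconclusive means mean at or below -80% but some replicate above -80%; inactive means mean growth activity above -80%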;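 further: 0% = DMSO wells and -100% = levofloxacin 16 µg/mL wells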
T cruzi growth-1: inhibitors of T. cruzi proliferation; T. cruzi beta-gal in NIH3T3, GalScreen luminescence, 90 h; inhibition, % at 8.34 µM; actives 5.9% (n = 77,000);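 active means mean inhibition above about 93%, with at least 55% of replicates each passing it, limit read from the data, passing the limit was not always enough; inconclusive means only one of those two conditions holds; inactive means neither condition holds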
T cruzi growth-2: inhibitors of T. cruzi proliferation; shares compounds with T cruzi growth-1; T. cruzi beta-gal in NIH3T3, GalScreen luminescence, 90 h; inhibition, % at 8.35 µM; actives 72% (n = 5,600); AID 651739;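 active means mean replicate inhibition above about 95% and at least 55% of replicates individually reaching it, limit read from the data; inconclusive means only one of the two criteria is met; inactive means neither criterion is met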
T cruzi growth-3: blocks T. cruzi growth in NIH3T3 host cells; shares compounds with T cruzi growth-1; T. cruzi beta-gal in NIH3T3, GalScreen luminescence, 90 h; inhibition, % at 2.09 µM; actives 21% (n = 5,600);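 active means mean inhibition above about 95%, with at least 55% of replicates also reaching it, limit read from the data; inconclusive means meets just one of the two conditions; inactive means meets neither condition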;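 further: plate controls were neutral control median for no effect and positive control median for full effect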
NIH3T3 tox: cytotoxicity in mouse NIH/3T3 fibroblasts; shares compounds with T cruzi growth-1; NIH/3T3 viability, CellTiter-Glo ATP luminescence, 90 h; cytotoxicity (signal decrease), % at 8.35 µM; actives 14% (n = 5,600);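 active means mean signal decrease across replicates above about 35% based on untreated-well scatter, with enough replicates individually passing, limit read from the data; inconclusive means no rule stated though some were filed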;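 further: 0% = median of neutral control wells and 100% = median of positive control wells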
NIH3T3 tox 2: cytotoxicity in mouse NIH/3T3 fibroblasts. shares compounds with T cruzi growth-1. NIH/3T3 viability, CellTiter-Glo ATP luminescence, 90 h. actives 56% (n = 5,600). inhibition, % at 24.9 µM;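 active means mean loss of cell viability signal at or above a set limit, and enough replicates individually reaching it; inconclusive means meets only the mean limit or only the replicate share; inactive means meets neither condition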;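 further: 0% = median of neutral control wells and 100% = median of positive control wells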
* hit, by the source's call; u = inconclusive; x = no result given.

SMILES | Pf Dd2 growth | C diff HTS | T cruzi growth-1 | T cruzi growth-2 | T cruzi growth-3 | NIH3T3 tox | NIH3T3 tox 2
CN(C)C(=O)c1cccc(-c2ccc([C@@H]3[C@H](CO)N4CCCCN(C(=O)C5CCCC5)C[C@@H]34)cc2)c1 | -6 | -8 | 64 | x | x | x | x
C[C@@H]1CN([C@H](C)CO)C(=O)c2cccc(NS(=O)(=O)c3cn(C)cn3)c2O[C@@H]1CN(C)Cc1ccccc1 | 20 | -1 | 2 | x | x | x | x
C[C@H]1CCCCO[C@@H](CN(C)C(=O)Nc2ccc(C(F)(F)F)cc2)[C@@H](C)CN([C@@H](C)CO)C(=O)c2cc(NC(=O)Nc3cccc4ccccc34)ccc2O1 | -1 | -18 | 90 | x | x | x | x
C[C@H](CO)N1C[C@H](C)[C@@H](CN(C)Cc2ccc(Cl)c(Cl)c2)Oc2ccc(N(C)C)cc2CC1=O | -3 | 8 | 108* | 107* | 94 | 10 | 103*
COc1cccc(-c2ccc([C@@H]3[C@@H](CO)N4CCCCN(C(=O)NC(C)C)C[C@@H]34)cc2)c1 | 2 | -2 | 100* | 102* | 24 | -9 | u
CCCNC(=O)N1CCC2(CC1)CN(C(=O)c1ccncc1)[C@@H](CO)c1[nH]c3cc(OC)ccc3c12 | -31 | 4 | x | x | x | x | x
CCC(=O)N(C)C[C@@H]1Oc2ncc(-c3ccc(C#N)cc3)cc2C(=O)N([C@@H](C)CO)C[C@@H]1C | 7 | 2 | 53 | x | x | x | x
CCc1csc(N2[C@@H](C#N)[C@H](c3ccc(-c4cccc(F)c4)cc3)[C@@H]2CO)n1 | -27 | 4 | 105* | 103* | 46 | 31 | 27
CN1c2ccc(-c3ccc(F)cc3)cc2[C@H]2[C@H](CCN2C(=O)C2CCOCC2)[C@@H]1CO | 21 | 1 | 102* | 104* | 69 | -3 | 0
C[C@H]1CN([C@@H](C)CO)C(=O)Cc2cc(NS(=O)(=O)c3ccc(F)cc3)ccc2O[C@@H]1CN(C)Cc1ccc(C(F)(F)F)cc1 | 7 | 27 | 95 | x | x | x | x
C[C@H](CO)N1C[C@H](C)[C@H](CN(C)Cc2ccccc2)OCCCC[C@H](C)Oc2ccc(NS(=O)(=O)c3ccc(Cl)cc3)cc2C1=O | -27 | 6 | 107* | u | u | u | 104*
C[C@H]1CN([C@@H](C)CO)C(=O)c2cccc(NC(=O)c3nc4ccccc4s3)c2O[C@@H]1CN(C)C(=O)Nc1cccc2ccccc12 | -76 | x | 14 | x | x | x | x
C[C@H](CO)N1C[C@H](C)[C@H](CN(C)Cc2ccc(-c3ccccc3)cc2)Oc2c(NC(=O)Nc3ccc(C(F)(F)F)cc3)cccc2C1=O | 28 | 32 | 116 | x | x | x | x
C[C@H](CO)N1C[C@H](C)[C@H](CN(C)Cc2ccccn2)Oc2ncc(C#CCC3CCCC3)cc2C1=O | -5 | -11 | 65 | x | x | x | x
C[C@@H]1CN([C@H](C)CO)C(=O)c2cccc(NC(=O)c3cnccn3)c2O[C@H]1CN(C)C(=O)Nc1ccc2c(c1)OCO2 | -16 | x | -9 | x | x | x | x
COc1ccccc1C#Cc1ccc([C@@H]2[C@H]3CN(C(=O)C4CCC4)CCCCN3[C@H]2CO)cc1 | -19 | 1 | 97* | 102* | 94 | 56* | 105*
O=C(C[C@H]1CC[C@H]2[C@@H](COC[C@@H](O)CN2Cc2cc(F)ccc2F)O1)N[C@H]1CCN(Cc2ccccc2)C1 | -64 | 0 | 158* | 86 | 52 | -13 | 3
COc1ccc(S(=O)(=O)N(C)C[C@@H]2OCCCC[C@H](C)Oc3ccc(NC(=O)Nc4ccc(F)cc4)cc3C(=O)N([C@@H](C)CO)C[C@@H]2C)cc1 | -79 | 2 | 116* | 108* | 93 | -17 | -11
CO[C@@H]1CN(C)C(=O)c2ccc(NC(=O)Nc3ccccc3F)cc2OC[C@@H](C)N(Cc2ccccc2F)C[C@H]1C | -90* | x | 117* | 106* | 111* | -3 | -1
O=C(C[C@@H]1C[C@H]2c3cc(NS(=O)(=O)c4ccc(F)cc4)ccc3O[C@H]2[C@H](CO)O1)N1CCc2ccccc2C1 | -79 | -7 | u | 83 | 27 | 18 | 20
COc1cccc(S(=O)(=O)N[C@H]2CC[C@@H](CCn3cc(-c4ccccc4OC)nn3)O[C@H]2CO)c1 | -8 | 2 | 37 | x | x | x | x
COc1ccc2c3c(n(C)c2c1)[C@H](CO)N(Cc1ccccc1OC)CC31CN(CC2CC2)C1 | -49 | 11 | x | x | x | x | x
Cc1noc(C)c1S(=O)(=O)Nc1cccc2c1O[C@@H](CN(C)Cc1ccc(C(=O)Nc3ccccc3N)cc1)[C@@H](C)CN([C@H](C)CO)C2=O | -60 | 4 | x | x | x | x | x
CC(=O)N1[C@H](CNC(=O)CN(C)C)[C@H](c2ccc(C3=CCCCC3)cc2)[C@@H]1CO | 1 | 0 | 8 | x | x | x | x
COc1ccc(S(=O)(=O)N(C)C[C@@H]2OCCCC[C@@H](C)Oc3ccc(N(C)C)cc3C(=O)N([C@@H](C)CO)C[C@H]2C)cc1 | -36 | -1 | 5 | x | x | x | x
SMILES | Pf Dd2 growth | C diff HTS | T cruzi growth-1 | T cruzi growth-2 | T cruzi growth-3 | NIH3T3 tox | NIH3T3 tox 2
COc1ccc(NC(=O)Nc2ccc3c(c2)C(=O)N([C@H](C)CO)C[C@H](C)[C@H](CN(C)C(=O)NC(C)C)O3)cc1 | -2 | -9 | -2 | x | x | x | x
C[C@@H]1CN([C@H](C)CO)C(=O)Cc2cc(N(C)C)ccc2O[C@H]1CN(C)Cc1ccc(Cl)c(Cl)c1 | 13 | x | 58 | x | x | x | x
CCC(=O)N[C@H]1C=C[C@@H](CC(=O)NCCN2CCCCC2)O[C@@H]1CO | 11 | -6 | -42 | x | x | x | x
O=C(NCCc1ccccc1)[C@H]1[C@H](CO)[C@H]2Cn3c(cccc3=O)[C@@H]1N2C(=O)C1CCCC1 | 4 | 4 | 79 | x | x | x | x
CCCC#Cc1ccc2c(c1)O[C@H](CN(C)C(=O)NC(C)C)[C@@H](C)CN([C@H](C)CO)S2(=O)=O | -19 | 5 | 32 | x | x | x | x
CO[C@@H]1CN(C)C(=O)c2ccc(NC(=O)c3nc4ccccc4s3)cc2OC[C@@H](C)N(Cc2cccnc2)C[C@@H]1C | -63 | -2 | 102* | 109* | u | -17 | 43*
